Measurements as given in PubChem BioAssay (NCI).
The panel holds about 83,000 compounds, 20% with a hit somewhere; the sample as a whole holds those more often.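 Plates (96-well) were seeded with cells, treated with compound at one concentration, and incubated for 48 hours before percent growth was determined.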 Unmarked numbers belong to inactive results. Activity calls are given as the source filed them. The calls were made as follows: active = growth percent below 10; inactive = the rest.

Assays:
Assay in all cases: NCI-60 one-dose screen, 48 h (100 = growth as untreated, 0 = no growth, -100 = all killed)
Conditions in all cases: 10 µM unless noted
[1] = test system: T-47D breast
[2] = test system: BT-549 breast
[3] = test system: MDA-MB-435 melanoma
[4] = test system: SW-620 colon
[5] = test system: MCF7 breast
[6] = test system: HCT-116 colon
[7] = test system: HCC-2998 colon
[8] = test system: KM12 colon

Compound	growth [1]	growth [2]	growth [3]	growth [4]	growth [5]	growth [6]	growth [7]	growth [8]
Clc1cccc(/C=N/Nc2nc(N/N=C/c3cccc(Cl)c3Cl)nc(N3CCCCC3)n2)c1Cl	48.3%	97.3%	68.8%	42.6%	71.2%	48.8%	97.4%	67.2%
CN1CCN(c2ccc(/C=N/Nc3nc4ccccc4c(=O)n3-c3ccccc3)cc2)CC1	92.6%	108%	104%	99.6%	93.3%	99%	103%	99.8%
COc1ccc(-n2c(/C=C3\C(=O)Nc4ccccc43)ccc2CO)cc1	88.8%	100%	94.8%	98.6%	93.3%	95.6%	113%	19.3%
N/C(=N\C(N)=N\c1nc2ccccc2s1)c1ccc(C(F)(F)F)cc1	69%	101%	93%	106%	77.9%	56.4%	94%	61.6%
C#CCNC1CCC(c2csc(C#C)n2)=C1C (configuration not stated)	65.3%	86.3%	99.2%	108%	61.1%	80.9%	107%	19.1%
Clc1nc2ccccc2nc1-c1nnc(C2CCCCC2)o1	86%	138%	99.1%	97.2%	37.4%	101%	104%	94.1%
COc1ccc(/C=N/NC(=O)c2cn(C3CC3)c3c(OC)c(N4CC5CCCNC5C4)c(F)cc3c2=O)cc1 (configuration not stated)	85.9%	112%	100%	92.1%	70.8%	53.6%	95.4%	99.7%
Cn1ccnc1C(=O)/C=C/c1ccc(CNC(=O)c2c(F)c(F)c(F)c(F)c2F)cc1	41.4%	74.1%	64.7%	38.2%	19.4%	4.78% (active)	90.7%	23.2%
COc1ccc(-c2nc3cc(Cl)c(Cl)cc3n2CC(=O)N=Nc2c(O)[nH]c3ccc(OC)cc23)cc1	37.2%	-6.95% (active)	56.4%	61.4%	67.6%	39.7%	52.8%	71.3%
O=C(CSc1nc2ccccc2c(=O)n1-c1ccccc1)Nc1cccc(C(=O)/C=C/c2ccccc2Cl)c1	91.2%	118%	97.9%	91.7%	54.1%	20.2%	108%	100%
Oc1cccc2ccc(-c3nnc(SCc4ccc(O)c5ncccc45)n3-c3ccccc3)nc12	9.55% (active)	26.1%	17%	16.4%	6.09% (active)	10.5%	28.2%	10.9%
COc1c(N2CC3CCCNC3C2)c(F)cc2c(=O)c(C(=O)N/N=C/c3ccc(F)cc3)cn(C3CC3)c12 (configuration not stated)	96.1%	84.8%	91%	99.5%	75.9%	67.9%	97.3%	104%
COc1ccccc1C(=O)Nc1cccc2c1C(=O)C(=O)C=C2	98.8%	96.3%	96.8%	94.2%	81%	99%	122%	99.3%
Cc1cc(C)c(N2C(=O)CC(Nc3ccc(Cl)cc3Cl)C2=O)c(C)c1 (configuration not stated)	93.7%	112%	102%	102%	91%	104%	118%	105%
Nc1cc(-c2c[nH]c3ccc(Br)cc23)nc2cc(-c3c[nH]c4ccc(Br)cc34)nn12	39.3%	76.4%	-20.3% (active)	5.89% (active)	8.21% (active)	-72% (active)	-3.56% (active)	-23.2% (active)
CCO/C=N/C1=C(C#N)C(c2ccc(OC)cc2)c2sc3c(C)cccc3c2O1 (configuration not stated)	34.5%	35.2%	-21.5% (active)	33.5%	23.5%	12%	21.1%	19%
CCN1CCN(Cc2ccc(C(=O)Nc3ccc(C)c(Oc4ccc(-c5[nH]nc6ncnc(N)c56)cc4)c3)cc2C(F)(F)F)CC1	100%	109%	82%	115%	70.6%	67%	117%	21.2%
CCn1c(SCC(=O)Nc2cccc(C(=O)/C=C/c3cc(OC)c(OC)c(OC)c3)c2)nc2ccccc2c1=O	49.3%	52.8%	36.7%	14.9%	19.9%	-28.8% (active)	42.2%	44.6%
COc1cc(OC)cc(C(=O)Nc2sc3c(c2C(N)=O)CCC(=O)C3)c1	7.67% (active)	11.1%	41.7%	18.6%	24.4%	7.89% (active)	88.3%	12%
O=C(NCc1ncc[nH]1)c1ccc(-c2nc3ccc4[nH]ncc4c3c3c2CCCC3)cc1	-3.92% (active)	0.679% (active)	14.6%	5.4% (active)	1.62% (active)	-4.57% (active)	12.8%	4.99% (active)

Compound	growth [1]	growth [2]	growth [3]	growth [4]	growth [5]	growth [6]	growth [7]	growth [8]
COc1ccc(NC(=O)CSc2nnc(-c3ccc4nc(-c5ccccc5)[nH]c4c3)o2)cc1	94.7%	93.5%	100%	104%	86.2%	102%	114%	99.4%
Cc1cc2nc(C(Cl)Cl)nc(-c3cccs3)n2n1	30.6%	74.1%	26.3%	10.9%	12.1%	12.2%	-54.4% (active)	-26.4% (active)
COc1cc(OC)c(S(N)(=O)=O)cc1C(=O)/C=C/c1ccc(C)cc1	2.31% (active)	21.2%	8.41% (active)	6.29% (active)	12.2%	11.4%	8.59% (active)	-1.47% (active)
CCN(CC)c1cn(-c2ccc(S(N)(=O)=O)cc2)nn1	108%	109%	104%	101%	97.5%	116%	107%	102%
CCOc1cccc(-c2nc3sccn3c2-c2ccnc(S(C)(=O)=O)n2)c1	65.8%	122%	95%	103%	36%	92.6%	80.8%	87.6%
C=CCOc1cccc(/C=C2\SC(=S)N(C3CC(=O)N(c4ccc(Br)cc4)C3=O)C2=O)c1 (configuration not stated)	95.9%	109%	109%	108%	90.7%	100%	115%	97.6%
Nc1ncc(-c2ccc3ncnc(Nc4cccc(Cl)c4F)c3c2)cn1	23.8%	61.3%	80.4%	91.1%	38.2%	96.4%	56.5%	89.6%
Nc1nc(-c2cccc([N+](=O)[O-])c2)c(N=Nc2cccc([N+](=O)[O-])c2)s1	31%	-41.4% (active)	36.2%	18.5%	13.1%	-44.1% (active)	59.8%	48.2%
COc1ccc(C(=O)c2c(N)c(C#N)cn2-c2ccccc2OC)cc1	32.1%	64.5%	-27.8% (active)	20.3%	13.9%	22.2%	48%	27.5%
CCCCNNC(=O)c1ccc(-c2cccc(F)c2F)cc1	3.16% (active)	58.6%	25.4%	20.7%	15.9%	13.9%	37.9%	44.6%
Cc1ccc(-c2nnc(SCc3ccc(O)c4ncccc34)o2)cc1	13.4%	30%	17.7%	14.1%	10.6%	18.5%	34.4%	11.4%
Cc1cc(-c2ccc(Cl)cc2)n(Cc2nnc(SCC(=O)Nc3ccc(S(N)(=O)=O)cc3)n2C2CCCCC2)n1	108%	124%	109%	107%	91%	107%	110%	108%
CS(=O)(=O)Nc1cc(-c2ccc3ncc(C#N)c(Nc4cccc(Cl)c4F)c3c2)cnc1Cl	-8.48% (active)	-4.23% (active)	3.99% (active)	4.99% (active)	3.98% (active)	-14.8% (active)	-22.1% (active)	3.37% (active)
CCCCCc1ccc(S(=O)(=O)Nc2cccc(-c3csc(NC(=O)CN4CCN(C)CC4)n3)c2)cc1	67.2%	93.4%	45.3%	46.5%	26.2%	16.9%	14.8%	65.8%
COc1cc(/C=C2\C(=O)Nc3ccccc32)ccc1OCc1ccc(F)cc1	107%	116%	103%	106%	87.8%	107%	119%	101%
C#CCOC(=O)[C@@H]1CCCN1CC#C	92.6%	95.2%	90.9%	96.7%	74.9%	81.6%	96.7%	91.5%
COc1cc2oc(-c3cccc(NC(=O)c4cc(N)ccc4Cl)c3)cc(=O)c2c(OC)c1OC	62.4%	89.4%	89.5%	110%	96.1%	101%	101%	96.4%
NC(=O)c1c(NC(=O)c2ccccc2C(F)(F)F)sc2c1CCC(=O)C2	14.1%	14.7%	14.7%	19%	5.93% (active)	9.24% (active)	33.3%	9.45% (active)
O=c1[nH]c(Sc2sc3ccc(Cl)cc3c2CBr)nc(=S)[nH]1	-0.0992% (active)	48.5%	15.1%	40.4%	15.2%	38.6%	48.5%	12.8%
CC1(C)CC[C@]23CC[C@]4(C)[C@H](CC[C@@H]5[C@@]6(C)CCCN(CO)C(C)(C)[C@@H]6CC[C@]54C)[C@H]2[C@H]1OC3	57.3%	85.5%	88.7%	9.58% (active)	17.1%	22.1%	3.53% (active)	56.4%

Compound	growth [1]	growth [2]	growth [3]	growth [4]	growth [5]	growth [6]	growth [7]	growth [8]
C=C(C=O)[C@@H]1CC[C@]2(CO)CC[C@]3(C)[C@H](CC[C@@H]4[C@@]5(C)CCCNC(C)(C)[C@@H]5CC[C@]43C)[C@@H]12	13.3%	74.3%	76.3%	1.41% (active)	12.7%	-63.8% (active)	-65.7% (active)	1.61% (active)
Cc1cc2ncc(-c3cc4ccccc4c(N4CCN(C)CC4)n3)nc2cc1C	-54% (active)	85.9%	-87.8% (active)	1.46% (active)	-65% (active)	-85.7% (active)	-84.2% (active)	-3.53% (active)
Cc1ccc2c(c1)Oc1nc(N)c(C#N)c(N)c1C2Sc1ccc(F)cc1 (configuration not stated)	-47.1% (active)	-88.4% (active)	-93.6% (active)	-63.6% (active)	-59.7% (active)	-89.9% (active)	-90.9% (active)	-91.4% (active)
CCOC(=O)C(=O)CC(=O)N1C(=S)NC(=O)C1CC(C)C (configuration not stated)	109%	87.5%	99.9%	106%	95.8%	95.4%	97.8%	98.8%
COc1cc2oc(-c3cccc(N)c3)cc(=O)c2c(OC)c1OC	97.8%	116%	103%	112%		111%	110%	103%
COC(=O)c1[nH]nc2c1C1(C(=O)c3cccc4cccc1c34)C(C#N)=C(N)O2 (configuration not stated)	104%	124%	106%	100%		101%	106%	97.8%
C#Cc1nc(C(C)=O)cs1	101%	98.5%	104%	107%	90.8%	95%	114%	94.7%
O=C(Nc1cccc(Cl)c1)Nc1nc2ccc([N+](=O)[O-])cc2o1	-10.9% (active)	24%	19.2%	7.83% (active)		5.21% (active)	24.3%	7.17% (active)
NS(=O)(=O)c1ccc(Nc2cc(-c3ccccc3)nc(SCC(=O)c3ccccc3)n2)cc1	97.5%	97.6%	93.4%	102%	89.5%	101%	101%	102%
CCC(CC)N1C(=O)/C(=c2\sc3n(c2=O)NC2C(N=3)N(CC)C(=O)N2CC)c2ccccc21 (configuration not stated)	86.1%	102%	9.51% (active)	48.2%	35.8%	27.9%	65.9%	11.2%
O=C(Cn1cc[n+](CC(=O)c2ccc(-c3ccccc3)cc2)c1)Nc1cccc2cccnc12	40.4%	57.4%	79.3%	85%		72.4%	51.7%	31.6%
COc1ccc(NCc2cn(-c3ccc(C(=O)O)cc3)nc2-c2cc(C(F)(F)F)cc(C(F)(F)F)c2)cc1	76.6%	110%	101%	102%	90.9%	95.2%	104%	99.8%
CCOC(=O)c1c(Nc2ccccc2)nn2c(-c3cccs3)ccnc12	79.2%	109%	87.5%	88.7%		78%	100%	82.1%
CC1=NC2=NC(=O)/C(=C3/N=C(C)C=C(c4ccccc4)N3N)NN2C(c2ccccc2)=C1	102%	111%	108%	108%	93.6%	102%	110%	98.4%
CC(C)(C)c1ccc(CC(=O)Nc2sc3c(c2C(N)=O)CCC(=O)C3)cc1	-15.4% (active)	9.57% (active)	1.24% (active)	3.83% (active)	5.89% (active)	5.7% (active)	25.5%	-3.85% (active)
Nc1nc(N)c2c(n1)NC(c1ccc(C(F)(F)F)cc1)CC(c1ccc(Nc3nc(NCCO)nc(N4CCOCC4)n3)cc1)=N2 (configuration not stated)	62.7%	76.3%	65.9%	56.7%	33.7%	35.8%	86.4%	51.2%
NC(N)=Nc1ccc(Oc2cccc(NC(N)=Nc3ccc(Br)c(C(F)(F)F)c3)c2)cc1	55.5%	45.9%	57.5%	53.4%	32.2%	42.9%	50.8%	20.4%
O=C1[C@H]2Cc3c([nH]c4ccccc34)[C@@H](c3ccc(Cl)cc3)N2C(=O)CN1C1CCN(Cc2ccccc2)CC1	55.9%	83.9%	43.8%	62.5%	12.6%	33%	40.3%	47.7%
Cc1ccc(NC(=O)c2ccc(CN3CCOCC3)c(C(F)(F)F)c2)cc1Oc1ccc(-c2[nH]nc3ncnc(N)c23)cc1	11%	66.8%	47.7%	110%	55.8%	55.4%	75.2%	25.4%
